Screening data (PubChem)
CYP2C9 act: human CYP2C9 activators, primary screen, biochemical, luminescence; AID 1024, 2008; 96,000 compounds, 1.4% hits; activation factor at 5 µM; Cytochrome P450 2C9 (Homo sapiens), P11712; recombinant CYP2C9, luciferin-H conversion; active compounds read high; factor 1 = untreated enzyme, 0 = blocked;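 active = activation factor of 2 or more for CYP2C9 at a 5 µM dose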
Target sequence (P11712 whole entry, looked up): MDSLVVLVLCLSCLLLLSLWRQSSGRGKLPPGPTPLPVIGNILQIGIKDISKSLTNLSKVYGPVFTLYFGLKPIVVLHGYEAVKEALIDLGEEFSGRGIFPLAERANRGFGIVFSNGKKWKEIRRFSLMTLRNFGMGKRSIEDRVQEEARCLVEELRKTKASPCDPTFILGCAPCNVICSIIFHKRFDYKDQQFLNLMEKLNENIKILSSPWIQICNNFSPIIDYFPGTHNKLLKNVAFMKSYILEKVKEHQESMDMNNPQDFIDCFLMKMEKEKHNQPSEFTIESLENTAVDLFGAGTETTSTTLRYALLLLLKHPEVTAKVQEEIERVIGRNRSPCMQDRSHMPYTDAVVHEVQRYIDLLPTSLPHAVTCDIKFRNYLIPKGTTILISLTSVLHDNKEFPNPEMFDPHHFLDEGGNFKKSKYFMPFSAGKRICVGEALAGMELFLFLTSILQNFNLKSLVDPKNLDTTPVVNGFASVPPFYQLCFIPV
Cav32 inh: Cav3.2 calcium influx blockers – cell-based, Fluo-4 calcium fluorescence, FDSS, MLSMR library, primary screen | Cav3.2-expressing cells; active compounds read low | B-score at 10 µM | Voltage-dependent T-type calcium channel subunit alpha-1H (Homo sapiens), O95180 | AID 449739, 2010 | 100,000 compounds, 4% hits;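 active = single-dose well whose peak fluorescence ratio is a statistical outlier from its plate by either plate-standardised score or position-corrected B-score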
CYP2C9 inh: blockers of cytochrome P450 2C9 activity – biochemical, luminescence, ADME assay, primary screen; AID 777, 2007; P11712; CYP2C9 Supersomes, luciferin-H conversion; inhibition, % at 5 µM; 96,000 compounds, 20% hits;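 active = blocking of liver enzyme CYP2C9 beyond about 50% at 5 µM, limit read from the data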
CYP2C19 activ: human CYP2C19 activators, primary screen, biochemical, luminescence. Cytochrome P450 2C19 (Homo sapiens), P33261. recombinant CYP2C19, luciferin-H EGE luminescence; active compounds read high; 0 = fully inhibited enzyme, 1 = untreated enzyme. activation factor at 5 µM. 96,000 tested, under 10 active;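 active = activation factor of at least 2 at 5 µM in the primary screen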
CYP2C19 inhib: blockers of cytochrome P450 2C19 activity – biochemical, luminescence, ADME assay, primary screen; CYP2C19 Supersomes, luciferin-H EGE luminescence, 30 min; 96,000 compounds, 21% hits; inhibition, % at 5 µM;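 active = CYP2C19 inhibition above a set limit at 5 µM in the primary screen, cut at about 50% in these data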
Of the large screens only hits and unclear results are named; the others gave an inactive call. Sampled rows, rich in hits. Any-hit rate of the full collection: about 27%.

COC(=O)C(NC(=O)c1ccco1)(Nc1nc(C)cs1)C(F)(F)F (stereo unspecified)	none
CC(Nc1ccc(Cl)cc1)c1cc(Cl)ccc1O (stereo unspecified)	none (no result: CYP2C9 act, CYP2C9 inh, CYP2C19 activ, CYP2C19 inhib)
C/C(=N\NC(=O)c1cccc(Cl)c1)c1cccc(NC(=O)c2ccco2)c1	Cav32 inh -5.5
CN(C1CCS(=O)(=O)C1)S(=O)(=O)c1ccc(C2CCCCC2)cc1 (stereo unspecified)	none
COC(=O)c1cc(Cl)c(NC(=O)c2ccc(C(C)(C)C)cc2)cc1OC	none
CCOC(=O)c1cc(NC(=O)c2c(C)noc2C)cc(C(=O)OCC)c1	CYP2C9 inh 75
CC(C)=CCCC(C)NC(=O)NC1CCCCC1 (stereo unspecified)	none (no result: CYP2C9 act, CYP2C9 inh, CYP2C19 activ, CYP2C19 inhib)
COc1ccc(-c2noc(CCC(=O)NC3CCCCC3)n2)cc1OC	CYP2C9 inh 79, CYP2C19 inhib 87
COc1ccc(CNc2nc3nc(C)c(Cl)c(=O)n3[nH]2)cc1OC	CYP2C9 inh 75.6
COc1cc2c(cc1OC)C(c1cccc([N+](=O)[O-])c1)N(C(=O)c1ccc(F)cc1)CC2 (stereo unspecified)	Cav32 inh -5.3, CYP2C9 inh 65, CYP2C19 inhib 81
CC1CCCC/C1=N\NS(=O)(=O)c1ccc(Br)cc1 (stereo unspecified)	CYP2C9 inh 51
COc1ccc(S(=O)(=O)N(C)CC(=O)NC2CC2)cc1	CYP2C9 act 2.5
O=C(N1CCCCC1)N1CCN(C(c2ccccc2)c2ccccc2)CC1	CYP2C9 inh 81, CYP2C19 inhib 57
CC(C)OC(=O)CSc1nnc(-c2ccc(O)cc2)n1Cc1ccccc1	CYP2C19 inhib 64
Cc1nn(C)c(Oc2ccccc2)c1CCNS(=O)(=O)c1ccc(Cl)cc1	Cav32 inh -6.9, CYP2C9 inh 80, CYP2C19 inhib 97
C/C(=N\NC(=O)c1ccccc1C)c1cccc([N+](=O)[O-])c1	none
CC(NS(=O)(=O)c1ccc(CCC(=O)NCC2CCCO2)cc1)c1ccccc1 (stereo unspecified)	none (no result: CYP2C9 act, CYP2C9 inh, CYP2C19 activ, CYP2C19 inhib)
CCOC(=O)C1CCCN(c2cc(C)nc3cc(-c4ccc(Cl)cc4)nn23)C1 (stereo unspecified)	none (no result: CYP2C9 act, CYP2C9 inh, CYP2C19 activ, CYP2C19 inhib)
Cc1cc(Nc2ncc(Cl)cc2Cl)n[nH]1	CYP2C19 inhib 71
Cc1ccccc1NC(=O)Cc1nc(CSc2nnc(-c3ccc4c(c3)OCO4)o2)cs1	CYP2C19 inhib 63
CCn1nnnc1SCC(=O)N1c2ccccc2CCc2ccccc21	CYP2C9 inh 71, CYP2C19 inhib 91
CCn1nc(NS(=O)(=O)c2ccccc2)c2cc3cccc(C)c3nc21	CYP2C9 inh 78.8
Cc1ccc(/C=C/C(=O)c2ccc(C)cc2)cc1	none (no result: CYP2C9 act, CYP2C9 inh, CYP2C19 activ, CYP2C19 inhib)
COc1ccccc1CN1C(=S)SC(C)(C)C1NO (stereo unspecified)	CYP2C9 inh 68.2, CYP2C19 inhib 91.0
CCCCCCC(=O)N1C/C=C\C(c2ccc(OC)cc2)N(Cc2ccc(F)cc2)C(=O)[C@H]1Cc1ccccc1 (stereo partly specified)	none (no result: CYP2C9 act, CYP2C9 inh, CYP2C19 activ, CYP2C19 inhib)
CCC(=O)Nc1nc(-c2ccccc2)ns1	none (no result: CYP2C9 act, CYP2C9 inh, CYP2C19 activ, CYP2C19 inhib)
COC(=O)c1c(NC(=O)C(C)C)sc2c1C(C(=O)OC)CC2 (stereo unspecified)	none (no result: CYP2C9 act, CYP2C9 inh, CYP2C19 activ, CYP2C19 inhib)
Cc1ccc(CNC(=O)C2CC(c3ccccc3[N+](=O)[O-])=NO2)cc1 (stereo unspecified)	none
CCn1c(=O)n(CC)c2cc(S(=O)(=O)N3CCc4ccccc43)ccc21	CYP2C9 inh 95, CYP2C19 inhib 96
CCc1nnc(NS(=O)(=O)c2ccc(NC(=S)NC(=O)/C=C/c3ccc(C(C)C)cc3)cc2)s1	CYP2C9 inh 76.6
O=C(O)CCC(NS(=O)(=O)c1ccc(-c2ccccc2)cc1)C(=O)O (stereo unspecified)	none
O=C1C(Cl)=C(NCCc2ccccc2)C(=O)N1CCc1ccccc1	none
O=C(NC(NC1CCS(=O)(=O)C1)C(Cl)(Cl)Cl)c1ccc(Br)cc1 (stereo unspecified)	none
Cc1cc(-c2cccc([N+](=O)[O-])c2)nc2ccc3ccccc3c12	none
Nc1nc(C2CCCN2S(=O)(=O)c2ccc(Cl)cc2)cs1 (stereo unspecified)	CYP2C19 inhib 80
COc1ccc(N2C(=O)CSC23C(=O)N2CCCc4cccc3c42)cc1 (stereo unspecified)	none
O=C(Nc1nc(-c2cccs2)cs1)c1cccc(S(=O)(=O)N2CCCCCC2)c1	CYP2C9 inh 94, CYP2C19 inhib 72
